Most compounds without a hit are left out; they make up all but 2.4% or so of the library.
D2 ag-1 – human D2 receptor agonism in beta-arrestin assay; 360,000 compounds, 0.084% hits; P14416; activation, % (test concentration not listed); AID 624465; DiscoveRx PathHunter D2 beta-arrestin, luminescence, 90 min; 100% = 57 uM dopamine signal; in the data active means activation above about 40%
Target sequence (P14416 whole entry, looked up): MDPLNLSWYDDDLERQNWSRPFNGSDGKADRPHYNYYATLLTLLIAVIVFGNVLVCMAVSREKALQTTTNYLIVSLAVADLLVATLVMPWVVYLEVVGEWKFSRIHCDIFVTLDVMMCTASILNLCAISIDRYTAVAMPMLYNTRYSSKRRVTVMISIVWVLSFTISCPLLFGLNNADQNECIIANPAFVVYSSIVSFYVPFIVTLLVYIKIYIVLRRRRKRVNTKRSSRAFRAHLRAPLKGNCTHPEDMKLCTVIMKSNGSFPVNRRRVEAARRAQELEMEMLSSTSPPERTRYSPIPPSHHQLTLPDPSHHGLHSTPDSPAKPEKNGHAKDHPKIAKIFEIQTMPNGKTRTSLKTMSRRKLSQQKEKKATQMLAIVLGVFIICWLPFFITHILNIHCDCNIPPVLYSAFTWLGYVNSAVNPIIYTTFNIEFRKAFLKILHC
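DiscoveRx PathHunter D2 beta-arrestin cells (2,100/well) attached overnight, then compound-stimulated 90 min at 37 C in HBSS/10 mM HEPES/0.1% Tween-20 buffer; beta-galactosidase complementation read by luminescence after 1 h at ambient temperature. Dopamine 57 uM final (EC100) as control.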
D2 ag-2 – activates the human D2 dopamine receptor | P14416 | HEK293 T-REx D2 cells, calcium flux agonist mode | activation, % at 2 µM | 340,000 compounds, 0.53% hits;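 active means activation over 3 SD above normal in the single-dose calcium agonist read, cut at about 30% in these data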; further: 0% is about no effect
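HEK293 Trex D2 cells, tetracycline-induced, o/n 30 C 5% CO2; no-wash Ca dye, RT 30–90 min; 10-cycle baseline, 23 nl cpd added, kinetic Ca read 180 s; agonist hits = positive Ca response.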
D2 antagonist – antagonists of human D2 dopamine receptor. HEK293 TREx D2 cells, calcium flux, dopamine EC80. P14416. 340,000 compounds, 2% hits. inhibition, % at 10 µM; in the data active means inhibition above about 30%; inactive means below that, where a call was filed; further: 0% is about no effect
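Cells plated overnight at 30 C with tetracycline; no-wash calcium dye, 30–90 min RT; 10 s baseline; compound pinned; 180 s read; EC80 dopamine added; another 180 s read.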
D2 PAM-1 – human D2 receptor positive allosteric modulation | P14416 | DiscoveRx D2 beta-arrestin cells, luminescence, 90 min; 100% = 57 uM dopamine signal | potentiation, % (concentration not given with the values) | 360,000 compounds, 0.23% hits | AID 624464; in the data active means potentiation above about 50%
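D2 cells co-treated with compound plus 50 nM dopamine (EC20) for 90 min at 37 deg C to detect potentiation. Beta-arrestin recruitment was read as enzyme-fragment luminescence after 1 h at ambient temperature. Full response was set by 57 uM dopamine.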
D2 PAM-2 – positive allosteric modulators of human D2 dopamine receptor; HEK293 T-REx D2, calcium flux, EC20 dopamine potentiation; potentiation, % at 10 µM; 340,000 compounds, 0.34% hits; AID 485347;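 active means potentiation over 3 SD above the plate norm, cut at about 30% in these data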; further: 0% is about no effect
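Tetracycline-induced HEK293 T-REx cells force-coupled to calcium signalling expressed D2; compounds were pin-added after a 10 s baseline, read kinetically 180 s, then an EC20 dopamine challenge followed with a further 180 s calcium read.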
* marks the source's active call; other numbers are inactive results; / = not tested or not shown; ! = a repeat was not active.

SMILES | D2 ag-1 | D2 ag-2 | D2 antagonist | D2 PAM-1 | D2 PAM-2
CCCC12CN3CC(C)(CN(C1)C31C(=O)Nc3ccc(C)cc31)C2=O (stereo not given) | 0 | -2 | -15 | 9 | -6
O=C(C1CCN(CC2CC=CCC2)CC1)N(CCc1ccccc1)Cc1ccccc1 (stereo not given) | 3 | -1 | 26 | -15 | -18
Cc1ccc(NC(=O)CSc2nc(=O)n(CCN3CCOCC3)c3c2CCC3)cc1Cl | / | / | / | / | 0
CC(C)c1ccc(NC(c2nnc(-c3ccccc3)o2)c2ccc(F)cc2Cl)cc1 (stereo not given) | / | 0 | / | / | -10
Nc1nonc1-c1nc2ccccc2n1CC(=O)Nc1ccc(F)cc1 | / | 5 | / | / | 9
CC(=O)Nc1ccc(OCC(O)CN2CCN(c3cc(Cl)ccc3C)CC2)cc1 (stereo not given) | -3 | 19 | 93* | -21 | -25
COc1ccccc1N1CCN(C2CCCN(S(=O)(=O)c3ccc(C)cc3)C2)CC1 (stereo not given) | -4 | 1 | 66* | -52 | -19
Cc1ccc(CN2CCN(Cc3cccn3-c3ccccn3)CC2CCO)cc1 (stereo not given) | -2 | -1 | -6 | -13 | -18
Cc1ccc(S(=O)(=O)N2CCN(CC(=O)Nc3ccccc3Cl)CC2)cc1 | -2 | 0 | 40* | -1 | 10
O=S1(=O)CCC(NC(=S)Nc2ccc3ccccc3c2)C1 (stereo not given) | 0 | -1 | 9 | -8 | -3
Cn1c(-c2ccccc2)c(C(=O)CCl)c2ccccc21 | 4 | -1 | 0 | -9 | 39*
O=c1c2cc(NC(=S)NCCN3CCCCCC3)ccc2nc2n1CCCCC2 | -2 | 0 | 9 | -16 | -17
CCN1C(=O)c2ccccc2S(=O)c2ccc(C(=O)NCc3ccc(OC)cc3)cc21 (stereo not given) | 0 | -1 | 81* | -3 | -22
C=CCNC(=O)c1onc(CSc2ccccc2)c1C(=O)O | 1 | 1 | 32* | 0 | -5
OCCNC(=S)Nc1ccc2nsnc2c1 | -1 | 0 | 31* | -7 | -7
Cc1cccc(C)c1NCc1n[nH]c(=S)n1-c1ccccc1 | 4 | -2 | 51* | -3 | 8
CCCC12CN3CCN(CC(C3)/C1=N\NC(=O)c1ccc(F)cc1)C2 | 6 | 2 | 1 | -9 | -2
O=C(CCNC(=O)C1CCN(S(=O)(=O)c2ccc(F)cc2)CC1)NCc1ccc(F)cc1 | 4 | 1 | 33* | 3 | 4
COc1ccc(C(=O)N2CCN(S(=O)(=O)c3ccc(F)cc3)CC2)cc1OC | 7 | 0 | 39* | -2 | 0
COc1ccc(Br)cc1/C=N/NC(=O)C[n+]1ccccc1 | -6 | 1 | 40* | -8 | -20
COc1ccc(CN2CCCC(N3CCN(c4cccc(Cl)c4)CC3)C2)cc1OC (stereo not given) | -2 | 38* | 26 | -42 | -17
Cc1ccc(CNC(=O)c2nnn(-c3cccc(C)c3)c2N)cc1 | -2 | / | / | -7 | /
CN1CCN(c2nc(-c3cccs3)cc(C(F)(F)F)n2)CC1 | -1 | -1 | 32* | -23 | -15
CCN(CC)CCNC(=O)c1ccc(N2CCCCC2)c(NS(=O)(=O)c2ccc(C)cc2)c1 | -5 | 1 | 56* | -26 | -17
CN(C1CCCC1)C1CCN(C(=O)CNC(=O)/C=C/c2ccc(F)cc2)CC1 | -2 | 2 | 85* | -3 | -3
SMILES | D2 ag-1 | D2 ag-2 | D2 antagonist | D2 PAM-1 | D2 PAM-2
Cc1ccc(OCC(=O)Nc2ccc(Cl)c(-c3nc4ncccc4o3)c2)c(C)c1 | / | 0 | / | / | 0
CCC(NC(=O)C1CCCC1)c1ccccc1 (stereo not given) | 5 | / | / | -6 | /
CC1CC(C)CN(CCCNC(=O)c2ccc3c(c2)NC(=O)CS3)C1 (stereo not given) | -1 | 0 | 48* | -30 | -8
CCOc1ccc(OCC)c(NC(=O)c2cnn(-c3ccc(F)cc3)c2-n2cccc2)c1 | / | 1 | / | / | -6
CCN1CCC(NC(=O)Nc2cccc(C(F)(F)F)c2)CC1 | -2 | 0 | 37* | -22 | -4
CC1CCCC(C)N1C(=S)NCc1ccco1 (stereo not given) | 1 | 0 | 30* | -6 | 12
NC(c1ccccc1)c1csc(Nc2ccc(C(=O)c3ccccc3)cc2)n1 (stereo not given) | 5 | / | / | -4 | /
Cc1cccc(C(=O)O[C@H]2[C@H](C)NS(=O)(=O)[C@H]3CC4C=C[C@]23O4)c1 | -3 | / | / | -10 | /
CCn1cc(CN2CCC(n3nccc3NC(=O)c3ccccc3OC)CC2)cn1 | -2 | -1 | 21 | -10 | -11
Cn1cc(CCCC(=O)NCc2cccc(Br)c2)c2ccccc21 | / | 1 | / | / | /
Cc1ccc(/C=C/c2nc3ccccc3n2S(=O)(=O)c2cccc(Cl)c2)cc1 | / | 1 | / | / | -12
CCOc1ccc(OCC)c(NC(=O)Nc2ccc3c(c2)N(C)C(=O)CS3)c1 | 5 | -1 | 64* | -1 | -20
CNc1nc(NC)nc(NNC(=O)c2ccccc2)n1 | 0 | / | / | -10 | /
CCN1CCN(C(=O)CSc2nc3c(c(=O)n(C)c(=O)n3C)n2C)CC1 | 2 | 0 | -8 | -2 | -7
O=C1c2ccccc2-c2nc3ccccc3n21 | -2 | 0 | 16 | -1 | 35*
COc1ccccc1NC(=O)CSc1ncc2c(n1)-c1ccccc1N(Cc1ccccc1C)S2(=O)=O | / | 0 | / | / | /
CCOC(=O)C1C(=O)NC(c2ccccc2)=NC1c1cccc(Br)c1 (stereo not given) | -1 | 0 | 55* | -2 | 8
Nc1nonc1-c1nc2ccccc2n1CC(=O)N1CCN(c2ccc(F)cc2)CC1 | 1 | 1 | -30 | -11 | 50*
CCc1ccccc1N(C(=O)c1snc(C(N)=O)c1N)C(C(=O)NCC1CCCO1)c1ccc(C)o1 (stereo not given) | 5 | 1 | 33* | -1 | 0
O=C(Cn1cnc2c(nnn2Cc2ccc(F)cc2)c1=O)Nc1cccc(F)c1 | 1 | 1 | 37* | -3 | -4
C[C@H](NC(=O)C1CCN(S(=O)(=O)c2ccccc2)CC1)C(=O)NC1CC1 | -2 | / | / | -11 | /
CCCn1c(=O)c2c(nc3n2CCN3c2ccc(C)cc2)n(C)c1=O | / | 0 | / | / | 7
COc1ccc(N(CC(=O)Nc2cc(C)ccc2C)S(=O)(=O)c2ccc(OC)c(OC)c2)cc1 | / | -3 | / | / | -11

Assay outcomes as filed in PubChem.
